Here are results for 26 molecules from PubChem BioAssay (EPA / NIEHS).

More than one record can exist for a structure, and the calls need not agree. Active and inactive are the calls of the source. The calls were made as follows: active = hit-call score of the fitted dose curve at least 0.9, where 1 is the maximum; inactive = score below 0.9.

This assay is described as follows: CCTE_Shafer_MEA_acute_network_burst_percentage: CCTE's Neural Acute Assay for Percentage of Network Bursts, Shafer Lab (AID 2284022).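 Also: curves fitted for loss so actives lower network burst percentage.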 On the procedure:
CCTE_Shafer_MEA_acute assay is conducted using Axion Biosystems 48 well microelectrode array (MEA) plates and Maestro recording system. Each well of the MEA plate contains a grid of 16 microelectrodes embedded in the culture surface. Electrically active cells, such as neurons, can be cultured over the electrodes, and electrical activity in these cells can be recorded extracellularly. The spontaneous firing of neurons is captured from each electrode on a microsecond timescale providing both temporally and spatially precise data. […] The CCTE_Shafer_MEA_acute assay uses primary cultures of rat cortical neurons. As these cultures mature over time, neural networks develop functional activity and form cohesive networks in which electrical activity can be highly coordinated. Baseline 40-minute recordings are made on days post-plating 13 or 15, followed by a secondary 40-minute recording after chemical exposure.CCTE_Shafer_MEA_acute_network_burst_percentage is a component of the CCTE_Shafer_MEA_acute assay. It measures the percent of spikes (action potential firings) in network bursts (temporally-clustered groups of spikes across multiple electrodes) as the number of spikes occuring in network bursts divided by the total number of spikes during a recording in a microelectrode array (MEA) using Axion Biosystems Maestro 768 channel amplifier with the AxIS adaptive spike detector. The recordings before and after chemical treatment are used to calculate a percent change in the network burst percentage in each well.Data from the assay component CCTE_Shafer_MEA_acute_network_burst_percentage was analyzed into 1 assay endpoint. This assay endpoint, CCTE_Shafer_MEA_acute_network_burst_percentage, was analyzed in the negative analysis fitting direction relative to DMSO as the negative control and baseline of activity. Using a type of functional reporter, gain or loss-of-signal activity can be used to understand electrical activity.
Spontaneous activity in the cortical cultures was recorded using an Axion Biosystems Maestro 768 channel amplifier and Axion Integrated Studios (AxIS) v1.8 (or later) software. The amplifier recorded from all channels simultaneously (gain = 1200 x; sampling rate = 12.5 kHz/channel): raw signals were filtered with a Butterworth band-pass filter (300-5000 Hz), which filters out slower local field potentials leaving only fast potentials, i.e., "spikes", arising from extracellular currents associated with action potentials (Pine 2006; Wheeler and Nam 2011). On-line spike detection of filtered signals was conducted with the AxIS adaptive spike detector, using a threshold of 8x the root mean squared (rms) noise on each channel. Any electrodes with rms noise levels greater than 5 uV were grounded (e.g., no data were recorded). Once grounded, an electrode was grounded for the duration of the experiment. All recordings were conducted at 37 C. Wells were deemed usable if on the day of the exposure >/= 10 electrodes were active (defined as >/= 5 spikes/min). On DIV 13 or 15, a minimum of three wells from one cortical culture preparation were treated with each compound (0.03-40 uM). Prior to recording baseline activity, each mwMEA plate was placed in the Maestro at 37 C and allowed to sit for 20 min while firing rates stabilized. Baseline activity (40 min) was recorded before the addition of each compound. An additional 40 min of spontaneous activity was recorded in the presence of each compound. Changes in network parameters relative to baseline were assessed following compound treatment.
On to `O=C(O)C(F)(F)C(F)(F)C(F)(F)C(F)(F)C(F)(F)F`, for which the result was inactive.

For `CCC(C)(c1ccc(O)cc1)c1ccc(O)cc1`, the concentration at half-maximal activity (AC50) – broadly, the midpoint of the concentration-response curve, whichever way the signal moves – is 3.31 µM (active).

Turning to `COS(=O)(=O)OC`, the molecule was classed as inactive.

Turning to `CCCCCCCCCC[N+](C)(C)CCCCCCCCCC`, the AC50 was 29.4 µM (active).

As to `O=C(NC(=O)c1c(F)cccc1F)Nc1cc(Cl)c(OC(F)(F)C(F)F)c(Cl)c1`, the AC50 is 20 µM (active).

Take `O=C(N[C@H]1CN2CCC1CC2)c1cc2ccoc2cn1`: the outcome was inactive.

`Oc1ccc(C(c2ccc(O)cc2)(C(F)(F)F)C(F)(F)F)cc1`: the call was inactive.

Take `CO/C=C(/C(=O)OC)c1ccccc1COc1cccc(C(F)(F)F)n1`: the concentration at half-maximal activity (AC50) is 5 µM (active).

Turning to `C=CC(N)=O`, the molecule was called inactive.

Turning to `COc1ccc(O)c(C(C)(C)C)c1`, the call was inactive and the half-maximal activity concentration (AC50) is 30.8 µM (active).

As to `ClC1=C(Cl)[C@]2(Cl)[C@@H]3[C@@H](Cl)[C@H]4O[C@H]4[C@@H]3C1(Cl)C2(Cl)Cl`, the AC50 is 0.0884 µM (active).

Regarding `ClC1=C(Cl)[C@]2(Cl)[C@@H]3[C@@H]4C[C@@H]([C@H]5O[C@@H]45)[C@@H]3[C@@]1(Cl)C2(Cl)Cl`, the AC50 was 0.192 µM (active).

As to `CCC(C)c1cc([N+](=O)[O-])cc([N+](=O)[O-])c1O` (configuration not stated), the molecule was called inactive.

Take `c1ccc(-c2ccccc2)cc1`: the molecule was classed as inactive.

On to `Nc1ccc(-c2ccc(N)cc2)cc1`, for which the molecule was called inactive.

Turning to `CC#Cc1cc(C)nc(Nc2ccccc2)n1`, the concentration at half-maximal activity (AC50) was 31 µM (active).

`ClC(Cl)=C(c1ccc(Cl)cc1)c1ccc(Cl)cc1`: the molecule was classed as inactive.

As to `ClC1=C(Cl)[C@]2(Cl)[C@@H]3[C@H]4C[C@H]([C@@H]5O[C@H]45)[C@@H]3[C@@]1(Cl)C2(Cl)Cl`, the call was inactive.

Consider `CC(c1ccc(O)cc1)(c1ccc(O)cc1)c1ccc(O)cc1`, for which the result was inactive.

Take `CCC(C)(CC)c1cc(NC(=O)c2c(OC)cccc2OC)on1`: the result was inactive.

Regarding `CN(C)CCO`, the molecule was classed as inactive.

For the molecule `CCCCCCCCCc1ccc(O)cc1`, the half-maximal activity concentration (AC50) was 31 µM (active).

Consider `CCCN(CCC)N=O`, for which the molecule was called inactive.

With `CC(C)C(=O)OCC(C)(C)C(OC(=O)C(C)C)C(C)C` (configuration not stated), the outcome was inactive.

On to `Clc1ccc(C(Cl)(Cl)Cl)cc1`, for which the outcome was inactive.

As for `CCSC(=O)N(CC)C1CCCCC1`, the result was inactive.
